# Tests used:
# Experiment in all cases: DAPPL (digital affinity profiling via proximity ligation, sequencing); 10 mM Tris-HCl pH 7.5, 50 mM NaCl, 1 mM DTT, 4% glycerol, room temperature, 30 min; GST-TFs on glutathione beads, 16-mer random dsDNA library, 0.1% formaldehyde crosslink after washing; high values mean tight binding
# Details in all cases: protein: recombinant; tags: N-terminal GST; dsDNA, one strand shown
# ETV2 = target: T1, ETV2 (Homo sapiens, UniProt O00321 1-342)
# T1 sequence: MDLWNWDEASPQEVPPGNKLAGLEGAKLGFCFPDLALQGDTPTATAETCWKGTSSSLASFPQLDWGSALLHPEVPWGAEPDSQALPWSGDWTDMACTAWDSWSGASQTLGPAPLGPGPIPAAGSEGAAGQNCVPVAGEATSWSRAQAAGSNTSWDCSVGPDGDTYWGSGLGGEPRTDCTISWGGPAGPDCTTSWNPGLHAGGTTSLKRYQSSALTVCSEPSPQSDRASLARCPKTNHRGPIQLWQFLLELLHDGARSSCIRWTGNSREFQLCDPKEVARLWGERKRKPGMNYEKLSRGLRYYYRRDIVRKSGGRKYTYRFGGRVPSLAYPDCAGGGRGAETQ
# Method in brief: (§1)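 The binding signal reported is, for every hexamer, its read frequency for a factor over its read frequency for the tag-only sample. Reads came from pools of yeast-expressed, GST-fused human transcription factors on glutathione beads, barcoded with DNA and mixed with that sample, which were incubated with 200 nmole of a random double-stranded 16-mer DNA library in Tris/NaCl/DTT/glycerol buffer at room temperature for 30 min. After washing, the pools were crosslinked with 0.1% formaldehyde, proximity-ligated with BsaI/T4 ligase for 1 h at 37 °C, PCR-amplified and sequenced on an Illumina NextSeq500.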
# ELF3 = target: T2, ELF3 (Homo sapiens, UniProt P78545 1-371)
# T2 sequence: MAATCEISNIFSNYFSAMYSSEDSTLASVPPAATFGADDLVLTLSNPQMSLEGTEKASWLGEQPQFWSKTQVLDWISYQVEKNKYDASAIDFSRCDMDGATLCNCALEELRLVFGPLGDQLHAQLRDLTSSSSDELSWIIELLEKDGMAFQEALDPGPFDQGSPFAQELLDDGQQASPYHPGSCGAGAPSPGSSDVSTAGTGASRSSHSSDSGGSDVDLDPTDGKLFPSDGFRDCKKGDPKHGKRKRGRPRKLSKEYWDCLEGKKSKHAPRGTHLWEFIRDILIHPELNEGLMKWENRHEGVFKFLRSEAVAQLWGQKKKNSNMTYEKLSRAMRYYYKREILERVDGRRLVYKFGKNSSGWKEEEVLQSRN
# Method in brief: as §1
# ETV1 = ETV1 (Homo sapiens, UniProt P50549 1-477)
# Sequence of ETV1 (P50549 whole entry): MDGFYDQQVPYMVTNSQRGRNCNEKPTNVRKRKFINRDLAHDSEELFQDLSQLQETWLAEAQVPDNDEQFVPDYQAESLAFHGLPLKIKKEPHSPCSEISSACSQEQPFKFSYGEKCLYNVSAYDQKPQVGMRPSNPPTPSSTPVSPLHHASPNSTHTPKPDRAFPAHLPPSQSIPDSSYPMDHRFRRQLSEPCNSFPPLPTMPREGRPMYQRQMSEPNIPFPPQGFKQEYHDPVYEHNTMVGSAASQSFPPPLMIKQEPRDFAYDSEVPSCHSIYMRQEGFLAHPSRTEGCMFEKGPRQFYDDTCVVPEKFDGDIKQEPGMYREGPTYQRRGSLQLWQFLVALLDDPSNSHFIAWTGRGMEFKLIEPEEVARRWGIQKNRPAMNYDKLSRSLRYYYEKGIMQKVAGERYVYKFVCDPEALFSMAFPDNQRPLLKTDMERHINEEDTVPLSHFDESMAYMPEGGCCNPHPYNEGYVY
# Method in brief: as §1
# ERF = target: T3, ERF (Homo sapiens, UniProt P50548 1-548)
# T3 sequence: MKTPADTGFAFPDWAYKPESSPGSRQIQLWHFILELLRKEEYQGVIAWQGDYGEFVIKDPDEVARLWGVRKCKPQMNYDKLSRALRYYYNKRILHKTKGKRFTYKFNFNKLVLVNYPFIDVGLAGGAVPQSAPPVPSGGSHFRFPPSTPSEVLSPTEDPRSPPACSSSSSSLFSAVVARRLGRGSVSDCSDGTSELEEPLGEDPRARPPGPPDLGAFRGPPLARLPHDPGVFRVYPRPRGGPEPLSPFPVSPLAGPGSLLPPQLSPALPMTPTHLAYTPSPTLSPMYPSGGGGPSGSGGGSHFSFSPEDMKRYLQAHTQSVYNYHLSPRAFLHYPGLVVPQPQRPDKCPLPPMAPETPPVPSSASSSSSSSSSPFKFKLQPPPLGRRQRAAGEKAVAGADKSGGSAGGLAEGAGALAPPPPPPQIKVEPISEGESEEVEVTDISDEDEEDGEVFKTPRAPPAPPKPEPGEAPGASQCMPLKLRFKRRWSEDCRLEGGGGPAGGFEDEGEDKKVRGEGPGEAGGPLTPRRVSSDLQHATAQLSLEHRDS
# Method in brief: as §1
# ETV3L = target: T4, ETV3L (Homo sapiens, UniProt Q6ZN32 1-361)
# T4 sequence: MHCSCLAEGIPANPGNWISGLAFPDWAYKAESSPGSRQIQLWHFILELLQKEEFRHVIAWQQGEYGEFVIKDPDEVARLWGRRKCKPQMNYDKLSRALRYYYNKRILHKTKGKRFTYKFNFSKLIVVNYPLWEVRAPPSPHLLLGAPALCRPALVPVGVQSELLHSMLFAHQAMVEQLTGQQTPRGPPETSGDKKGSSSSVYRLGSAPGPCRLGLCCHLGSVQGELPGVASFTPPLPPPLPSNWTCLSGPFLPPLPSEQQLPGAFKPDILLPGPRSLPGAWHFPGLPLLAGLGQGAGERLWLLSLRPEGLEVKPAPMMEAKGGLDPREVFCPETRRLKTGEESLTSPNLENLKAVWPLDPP
# Method in brief: as §1
# ETS2 = target: T5, ETS2 (Homo sapiens, UniProt P15036 1-469)
# T5 sequence: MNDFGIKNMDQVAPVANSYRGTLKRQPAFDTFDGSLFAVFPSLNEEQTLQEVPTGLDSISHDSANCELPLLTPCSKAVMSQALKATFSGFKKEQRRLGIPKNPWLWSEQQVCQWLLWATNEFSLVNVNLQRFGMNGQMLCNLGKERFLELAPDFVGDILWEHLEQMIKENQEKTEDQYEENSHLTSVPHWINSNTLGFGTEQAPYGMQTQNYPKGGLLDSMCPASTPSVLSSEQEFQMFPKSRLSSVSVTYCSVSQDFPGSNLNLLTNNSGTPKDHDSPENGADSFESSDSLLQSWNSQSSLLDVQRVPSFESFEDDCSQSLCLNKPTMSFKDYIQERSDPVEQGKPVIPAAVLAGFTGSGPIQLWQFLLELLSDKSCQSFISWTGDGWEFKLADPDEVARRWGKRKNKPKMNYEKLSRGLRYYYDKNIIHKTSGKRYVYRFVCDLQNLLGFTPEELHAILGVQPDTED
# Method in brief: as §1
# SPDEF = target: T6, SPDEF (Homo sapiens, UniProt O95238 1-335)
# T6 sequence: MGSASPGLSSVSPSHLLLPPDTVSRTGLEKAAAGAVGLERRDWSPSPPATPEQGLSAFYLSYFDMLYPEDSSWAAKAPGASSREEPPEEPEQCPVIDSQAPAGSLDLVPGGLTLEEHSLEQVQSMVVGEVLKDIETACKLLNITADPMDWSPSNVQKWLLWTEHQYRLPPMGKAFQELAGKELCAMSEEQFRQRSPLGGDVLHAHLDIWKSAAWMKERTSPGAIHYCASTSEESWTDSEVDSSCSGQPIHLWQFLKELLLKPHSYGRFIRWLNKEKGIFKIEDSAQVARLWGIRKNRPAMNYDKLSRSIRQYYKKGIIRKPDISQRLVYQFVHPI
# Method in brief: as §1
# ETV7 = target: T7, ETV7 (Homo sapiens, UniProt Q9Y603 1-341)
# T7 sequence: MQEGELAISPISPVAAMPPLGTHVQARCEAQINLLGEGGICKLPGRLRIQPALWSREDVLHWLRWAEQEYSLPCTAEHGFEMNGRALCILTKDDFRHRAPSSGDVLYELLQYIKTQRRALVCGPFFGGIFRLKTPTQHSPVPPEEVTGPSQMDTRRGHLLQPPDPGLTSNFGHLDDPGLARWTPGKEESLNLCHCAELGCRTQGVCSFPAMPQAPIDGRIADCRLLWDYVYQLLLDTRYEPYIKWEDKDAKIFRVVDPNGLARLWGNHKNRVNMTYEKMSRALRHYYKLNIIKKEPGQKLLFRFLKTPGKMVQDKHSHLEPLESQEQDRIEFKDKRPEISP
# Method in brief: as §1
# ETV3 = target: T8, ETV3 (Homo sapiens, UniProt P41162-2 1-143)
# T8 sequence: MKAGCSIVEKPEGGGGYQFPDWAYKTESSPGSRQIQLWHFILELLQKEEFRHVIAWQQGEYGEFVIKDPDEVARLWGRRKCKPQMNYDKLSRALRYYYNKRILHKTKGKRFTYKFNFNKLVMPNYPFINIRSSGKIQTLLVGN
# Method in brief: as §1
# ETV6 = ETV6 (Homo sapiens, UniProt P41212 1-452)
# Sequence of ETV6 (P41212 whole entry): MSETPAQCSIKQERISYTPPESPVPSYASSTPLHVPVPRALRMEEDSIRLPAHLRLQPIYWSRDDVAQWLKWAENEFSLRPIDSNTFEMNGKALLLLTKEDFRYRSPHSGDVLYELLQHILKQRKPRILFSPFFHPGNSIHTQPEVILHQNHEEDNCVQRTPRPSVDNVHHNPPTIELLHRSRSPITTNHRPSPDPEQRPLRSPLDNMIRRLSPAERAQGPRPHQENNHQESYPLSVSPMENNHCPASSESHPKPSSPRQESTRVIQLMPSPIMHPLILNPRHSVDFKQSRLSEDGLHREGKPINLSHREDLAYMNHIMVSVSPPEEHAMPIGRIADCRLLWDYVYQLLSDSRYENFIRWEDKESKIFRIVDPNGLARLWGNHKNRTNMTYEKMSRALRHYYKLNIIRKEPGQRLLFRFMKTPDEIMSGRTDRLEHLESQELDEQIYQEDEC
# Method in brief: as §1
sequence,measurement,setting,value
GGTAAA,binding signal,ETV2,"1.03 fold enrichment (6-mer frequency, TF over GST control)"
same,binding signal,ELF3,"1.13 fold enrichment (6-mer frequency, TF over GST control)"
same,binding signal,ETV1,"1.08 fold enrichment (6-mer frequency, TF over GST control)"
same,binding signal,ERF,"1.01 fold enrichment (6-mer frequency, TF over GST control)"
same,binding signal,ETV3L,"1 fold enrichment (6-mer frequency, TF over GST control)"
same,binding signal,ETS2,"1.1 fold enrichment (6-mer frequency, TF over GST control)"
same,binding signal,SPDEF,"1.02 fold enrichment (6-mer frequency, TF over GST control)"
same,binding signal,ETV7,"1.12 fold enrichment (6-mer frequency, TF over GST control)"
same,binding signal,ETV3,"1.06 fold enrichment (6-mer frequency, TF over GST control)"
same,binding signal,ETV6,"1.07 fold enrichment (6-mer frequency, TF over GST control)"
